# The list is not random: actives were taken first. Their share in the collection is about 6%.
# PLK1 PBD block = PLK1 (human) polo-box domain binding inhibition; P53350; Plk1 PBD binding of FITC phosphopeptide, fluorescence polarization; Potency, µM, inactives show max response, negative = inhibition, actives largely listed as inhibitors; 360,000 compounds, 2.8% hits; note: series mostly up to about 57 µM; nearly all actives have a fitted effect of over 65% in size
# Target sequence (P53350 whole entry, looked up, the tested form may be a part): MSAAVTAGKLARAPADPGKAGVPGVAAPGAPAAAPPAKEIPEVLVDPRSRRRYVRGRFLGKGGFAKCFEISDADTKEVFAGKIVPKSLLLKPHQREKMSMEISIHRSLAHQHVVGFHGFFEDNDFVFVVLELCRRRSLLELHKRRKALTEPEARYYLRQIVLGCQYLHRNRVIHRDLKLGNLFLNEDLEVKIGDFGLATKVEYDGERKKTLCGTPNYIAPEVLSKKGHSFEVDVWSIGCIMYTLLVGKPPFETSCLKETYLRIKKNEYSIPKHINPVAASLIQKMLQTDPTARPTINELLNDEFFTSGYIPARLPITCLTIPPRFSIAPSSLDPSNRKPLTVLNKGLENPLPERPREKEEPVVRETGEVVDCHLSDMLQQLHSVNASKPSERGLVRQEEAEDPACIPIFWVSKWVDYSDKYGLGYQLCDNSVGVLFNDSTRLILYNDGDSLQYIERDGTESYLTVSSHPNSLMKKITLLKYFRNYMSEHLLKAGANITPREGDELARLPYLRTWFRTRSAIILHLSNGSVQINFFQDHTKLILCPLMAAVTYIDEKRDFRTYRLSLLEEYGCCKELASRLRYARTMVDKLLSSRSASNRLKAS
# Tau ThT inhib = inhibitors of human tau fibril formation, thioflavin T binding. recombinant tau K18 P301L, heparin-induced fibrillization, ThT fluorescence. 270,000 compounds, 2.1% hits. AID 1460. P10636. Potency, µM (doses to about 57.4 µM), without a hit: top-dose activity, negative = inhibition, actives largely listed as inhibitors; note: nearly all actives have a fitted effect of over 55% in size
#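 Tau K18 P301L fragment (15 uM unlabeled plus 0.24 uM Alexa 594-labeled) in 100 mM sodium acetate pH 7 with compound, fibrillization induced by 20 uM heparin for 6 hr at 37 C. Thioflavin T (30 uM) added, fluorescence read after 1 hr (ex 450, em 510 nm).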
# Sfp PPTase inh = Sfp phosphopantetheinyl transferase inhibition | Q9F4F7 | Biochemical Sfp PPTase activity, qHTS | Potency, µM, for inactives: largest response in the series, negative = inhibition, actives largely listed as inhibitors | 310,000 compounds, 3.5% hits;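 note: the enzyme is Sfp with the accession as filed and its product quenches rhodamine fluorescence; 0% = enzyme reaction without inhibitor and -100% = no enzyme wells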
#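 Compounds were incubated with enzyme (final 15 nM) for 15 min at room temperature before substrate addition started the reaction. Fluorescence at 525 nm excitation, 598 nm emission was recorded immediately and after 30 minutes.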
# Tau fluor counter = counter-screen for tau fibril formation inhibitors | tau K18 P301L (four-repeat tau fragment) Alexa594 fluorescence, heparin fibrillization | Potency, µM (doses to about 57.7 µM), without a hit: top-dose activity change, negative = decrease | 280,000 compounds, 0.93% hits | AID 1463; note: nearly all actives have a fitted effect of over 55% in size
#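 Human K18 P301L tau (15 uM unlabeled plus 0.24 uM Alexa 594-labeled, final) in 100 mM sodium acetate pH 7 was mixed with compound and 20 uM heparin and incubated 6 hr at 37 C.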
# VDR inh = inhibitors of human vitamin D receptor; AID 504847; 400,000 compounds, 0.93% hits; VDR-SRC2-3 peptide fluorescence polarization, 2 h; Potency, µM, for inactives: max response, negative = inhibition, most hits filed as inhibitors; P11473
#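 Two reagent solutions held at 4 deg C in the dark were dispensed, compounds pinned at 23 nl, and the mixture incubated 2 h at room temperature. Read-out: fluorescence polarization of VDR–SRC2-3 peptide binding.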
# Tau fibril FP = tau fibrillization inhibition (FP); P10636; K18 P301L tau heparin fibrillization, Alexa594 FP, 6 h; Potency, µM (doses to about 57.7 µM), without a hit: at the highest dose activity, negative = inhibition, hits mostly inhibitors; 280,000 compounds, 0.39% hits; note: nearly all actives have a fitted effect of over 55% in size
#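 K18 P301L tau (15 uM unlabeled/0.24 uM Alexa 594-labeled, final) + compound + heparin 20 uM final; 100 mM NaOAc pH 7; 6 hr 37 C; ThT 30 uM final added, 1 hr RT; FP ex 555/em 632 nm.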
# * = called active by the depositor; u = inconclusive; x = no result given; ! = a repeat was not active; [ ] = remark or other dose. Calls come from the whole dose curve; as a rule, active = well fitted curve in the direction sought with a large enough effect; inconclusive = small, poorly fitted or top-dose-only effect, or another doubt; inactive = no such curve, though single readings can be large; an effect the other way counts as inactive or inconclusive. Unless noted, % is set by controls: 0 for no effect and ±100 for the full control effect; potency is the fitted concentration of half-maximal effect.
SMILES,PLK1 PBD block,Tau ThT inhib,Sfp PPTase inh,Tau fluor counter,VDR inh,Tau fibril FP
COc1ccc(C)c2sc(N(Cc3cccnc3)C(=O)C3CCCCC3)nc12,x,-19%,x,-18%,14%,-1%
CCC(NC(=O)Nc1ccc(O)cc1)(C(F)(F)F)C(F)(F)F,-5%,u,u,u,-11%,u
CCC(C)NC(=O)C1CCC(CNS(=O)(=O)c2ccc(Cl)cc2)CC1 (centres undefined),x,1%,x,-4%,18%,-4%
CCCCCCCCCCOCC(O)CN (centres undefined),x,x,0%,x,4%,x
COc1cc(NC(=O)c2cc3c(s2)-c2ccccc2OC3)cc(OC)c1OC,x,u,x,6.3µM*[quencher],4%,9%
CC1=NN(c2ccccc2)C(=O)/C1=C\N(O)c1ccccc1,u,x,-5%,x,-28%,x
Cc1nnc(N/N=C/c2ccc(-c3ccc(Br)cc3)o2)n1N,-22%,7.9µM*,56µM*,u,-26%,-15%
CC1=NN(C(N)=S)C(=O)C1N=Nc1cccc2ccccc12 (centres undefined),x,4µM*,-1%,u,x,-9%
COc1ccccc1/C=N/NC(=Nc1ccc(C)cc1)c1nc2ccccc2s1,x,-8%,-3%,-2%,x,-3%
CCCCN(C)c1c(C)nc2ccc(C(=O)Nc3cc(-c4ccccc4)ccc3OC)cn12,-7%,x,x,x,x,x
CCN(CC)S(=O)(=O)c1ccc(NC(=O)NCc2noc3ccc(C)cc23)cc1,x,8%,x,13µM*[quencher],0%,14µM*
COc1cccc(NC(=O)/C=C\c2ccc(Cl)cc2)c1,x,8%,4%,u,-7%,u
Cc1nonc1C(=O)N/N=C/c1ccccc1,24µM*,-8%,7%,-12%,-9%,4%
Cc1nn2c(nc1=O)NNC2(C)C(C)(C)C (centres undefined),-13%,-19%,35µM*,-15%,11%,-7%
COc1ccccc1NC(=O)CSc1sc2c(O)cc(=O)[nH]c2c1C#N,u,x,40µM*,x,7%,x
C=CCn1c(COc2ccc(Cl)cc2)nnc1SCC(=O)N/N=C/c1cccc(O)c1,-1%,1%,5%,-12%,-1%,-4%
CCOC(=O)c1c(-c2ccc(C)c(C)c2)csc1NC(=O)C1CC=CCC1C(=O)O (centres undefined),u,u,-6%,-6%,-16%,-3%
CC(C)(C)c1ccc(C(=O)Nc2sc3c(c2C(=O)O)CCC3)cc1,u,14µM*,-8%,u,-18%,-7%
N#Cc1c(NC(=S)NC(=O)c2ccccc2)sc2c1CCN(CCc1ccccc1)C2,x,u,56µM*,-18%,x,-3%
COc1ccc(C2CC(c3ccc(OC)c(OC)c3)=NN2S(C)(=O)=O)cc1 (centres undefined),27µM*,-4%,2%,-4%,u,3%
N[C@@H](CCS(=O)O)C(=O)O,x,-14%,40µM*!,-23%,4%,-5%
Cc1cc(NC(=O)Nc2cccc([N+](=O)[O-])c2)no1,-1%,-4%,5%,-15%,-6%,2%
CC(=O)NNC(=S)NC(=O)c1ccc(C)cc1,3%,u,23%,2%[2.34 µM],-12%,4%[2.34 µM]
Cc1ccn(CCC(=O)Nc2ccc3c(c2)OCO3)n1,-10%,x,10%,x,-9%,x
Cn1c(=O)c(-c2ccc(Cl)cc2)nc2cnc(Nc3ccccc3)nc21,x,x,5%,x,12%,x
SMILES,PLK1 PBD block,Tau ThT inhib,Sfp PPTase inh,Tau fluor counter,VDR inh,Tau fibril FP
CON/C=N/C(=S)Nc1ncc(C(F)(F)F)cc1Cl,-12%,11%,11µM*,13%,13%,4%
O=C(C=Cc1ccccn1)c1ccccc1O,21µM*,x,x,x,56µM*,x
C[C@H]1CS(=O)(=O)CCN1/N=C\c1ccc([N+](=O)[O-])o1,x,x,15%,x,-2%,x
C=CCSC1=C(C#N)C(c2ccccc2Cl)CC(=O)N1 (centres undefined),u,-5%,35µM*,0%,u,-2%
Cc1ccc2nc(N(CCCN(C)C)C(=O)c3sc4ccccc4c3Cl)sc2c1,-11%,-13%,45µM*,-4%,-10%,2%
CC(C)C1Nc2ccc(C(=O)N3CCN(c4ccccn4)CC3)cc2NC1=O (centres undefined),-15%,x,9%,x,28%,x
CCC/C=C(\CCC)C(NC(=O)c1ccco1)c1ccc(C(=O)OC)cc1 (centres undefined),x,-13%,14%,-11%,x,3%
COc1ccc([N+](=O)[O-])cc1N(CC(=O)NCC1CCCO1)S(C)(=O)=O (centres undefined),-3%,3%,6%,1%,-7%,1%
CCCCCn1c(C)c2c(OCC)cccc(=O)c2c1C,5%,x,-17%,9%[0.0958 µM],-18%,-1%[0.0958 µM]
COc1ccccc1NC1=C(N2CCCCC2)C(=O)c2ccccc2C1=O,-15%,13µM*,4%,u,u,u
CC1(c2nc3ccccc3[nH]2)CCC(=O)N1C1CC1 (centres undefined),7%,x,x,x,x,x
Cc1c(C(=O)N(C)C)sc2c1c(=O)n(-c1ccc(Cl)c(Cl)c1)c(=O)n2CC(=O)Nc1ccc(Br)cc1F,x,u,x,-8%,11%,-8%
O=C(CSc1nc(-c2ccccc2)[nH]c1-c1ccc(F)cc1)NC1CCCC1,x,-14%,x,28µM*[quencher],-14%,11%
COc1cc(/C=C2/NC(=O)N(CC(=O)Nc3cccc(C)c3)C2=O)ccc1OCC(N)=O,27µM*,5%,3%,-5%,u,-6%
CN(CCNC(=O)CCNC(=O)Cn1ccc2ccccc2c1=O)Cc1ccccc1,-8%,-13%,15%,16µM*[quencher],7%,22µM*
C/C(=C\c1ccco1)C1C(C#N)=C(N)OC2=C1C(=O)CC(C)(C)C2 (centres undefined),-13%,-11%,20µM*,-3%,-5%,-5%
CC[C@H](C)[C@H](NC(=O)[C@H](CCCNC(=N)N)NC(=O)[C@@H](NC(=O)[C@H](CCCNC(=N)N)NC(=O)[C@H](CCCCN)NC(=O)[C@H](CCCNC(=N)N)NC(=O)[C@@H](NC(=O)[C@H](CC(N)=O)NC(=O)[C@@H](N)CS)[C@@H](C)O)[C@@H](C)CC)C(=O)N[C@@H](CCC(N)=O)C(=O)N[C@@H](CCCNC(=N)N)C(=O)NCC(=O)N1CCC[C@H]1C(=O)NCC(=O)N[C@@H](CCCNC(=N)N)C(=O)N[C@@H](C)C(=O)N[C@@H](Cc1ccccc1)C(=O)N[C@H](C(=O)N[C@H](C(=O)N[C@H](C(=O)NCC(=O)N[C@@H](CCCCN)C(=O)O)[C@@H](C)CC)[C@@H](C)O)C(C)C,x,x,-22%,x,u,x
CC(=O)c1cccc(NC(=O)CSc2nnc3ccc(-c4ccc(Cl)cc4)nn23)c1,x,-8%,x,-8%,u,u
CN1CCN(S(=O)(=O)c2cccc(C(=O)Nc3sc4c(c3C(N)=O)CCCC4)c2)CC1,-10%,u,56µM*,-21%,4%,-1%
Cc1ccc2oc3c(c(=O)c2c1)C(c1ccc(O)cc1)N(c1nc(C)c(C)s1)C3=O (centres undefined),x,u,x,-23%,6%,2%
Cc1c(CC(=O)N[C@@H](C)C(=O)O)c(=O)oc2cc3c(cc12)CCC(C)(C)O3,-15%,x,4%,x,-10%,x
Fc1ccc(-c2csc(N3CCOCC3)n2)cc1,-15%,-20%,-15%,-23%,-16%,5%
